PBM binding z-score data for 14 sequences are collected here from the supplement of paper PMC6555819.

Experiment in all cases: PBM binding z-score (relative to random genomic background probes); higher = stronger binding; sequences stand for … in GC…GCGATTGACAGCGTAGAATGAAGG
Experiment [1] relates to RARb homodimer (NR concentration 270 nM). Put shortly: (§1)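 On custom Agilent 4×180K arrays, double-stranded probes with 34-nt variable regions carried direct-repeat seeds, single-nucleotide variants, half-site ablations or random human genomic background. Ligand-free nuclear receptor dimers were applied for 1 h, and binding was read with antibodies against each partner (one per run). Binding z-scores come from regression-normalized fluorescence, with the random background probes as reference.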

Experiment [2] concerns RARg:RXRa (NR concentration 270 nM, RXRa partner concentration 90 nM). In a few lines: as §1
The test system of experiment [3] is RARg homodimer (NR concentration 270 nM). In a few lines:
as §1

Experiment [4] relates to RXRa DBDmut IVT, anti-RXR (DBD mutation: RXRa K156A/R161A, NR concentration 90 nM). Put shortly: as §1
Experiment [5] has as its system RXRa homodimer (NR concentration 180 nM). Put shortly:
as §1

The subject of experiment [6] is THRa:RXRa (NR concentration 90 nM, RXRa partner concentration 90 nM). Put shortly: as §1
Experiment [7] relates to THRa homodimer (NR concentration 90 nM). In a few lines: as §1
Experiment [8] concerns VDR homodimer (NR concentration 270 nM). Put shortly: as §1

Regarding AGAATGAGGTTATACGTAGATAAGGGAAGAAAGT, the PBM binding z-score in experiment [1] was 0.654; in experiment [2] it was 1.77; in experiment [3], 1.26; in experiment [4], 1.23; in experiment [5], 2.29; in experiment [6] it was 2.11. Further, the PBM binding z-score in experiment [7] is 0.472; in experiment [8], 0.781.

For the sequence CGAACTAGGTCAAGGGCAGTGAATCTCCGCACGC, the PBM binding z-score in experiment [1] was 3.25; in experiment [2] it was 3.74; in experiment [3], 4.64; in experiment [4], 1.59; in experiment [5] it was 2.35; in experiment [6] it was 2.98. Besides, the PBM binding z-score in experiment [7] was determined as 0.986; in experiment [8], 0.718.

As for CAGCCTAGGTCAGGGCCAGTAAAGGAGGAACGTT, the PBM binding z-score in experiment [1] was 2.33; in experiment [2], 2.7; in experiment [3], 3.44; in experiment [4], -0.0941; in experiment [5] it was 1.55; in experiment [6], 1.86. For the same sequence, the PBM binding z-score was 0.361 in experiment [7] and -0.267 in experiment [8].

In the case of CGTCAAAGTTCAACTAAGGTACCGTAAAGCACGC, the PBM binding z-score in experiment [1] was 4.34; in experiment [2], 5.81; in experiment [3] it was 6.61; in experiment [4], 4.77; in experiment [5], 5.35; in experiment [6], 4.81. For the same sequence, the PBM binding z-score in experiment [7] was 0.671; in experiment [8], 4.06.

Regarding GCAAGTTGGTCAGTAAAAGGTCACACACCGGTCG, the PBM binding z-score in experiment [1] worked out at 5.2; in experiment [2], 5.36; in experiment [3] it was 4.48; in experiment [4], 0.685; in experiment [5], 5.47; in experiment [6] it was 3.61. Moreover, the PBM binding z-score stood at 1.82 in experiment [7] and 1.96 in experiment [8].

In the case of TCGAGTAGGTTACCAAAGGGGCATTCAGCTTTCT, the PBM binding z-score worked out at 1.34 in experiment [1]; 2.2 in experiment [2]; 0.617 in experiment [3]; 0.44 in experiment [4]; 0.779 in experiment [5]; 0.46 in experiment [6]. Also, the PBM binding z-score in experiment [7] is -0.71; in experiment [8], 0.0103.

As for TGAATGAGGTTAAAGATCAAGGAACGTGGCGTCG, the PBM binding z-score was 0.599 in experiment [1]; 2.57 in experiment [2]; 1.35 in experiment [3]; 1.24 in experiment [4]; 4.06 in experiment [5]; 2.41 in experiment [6]. Also, the PBM binding z-score was 0.289 in experiment [7] and 0.251 in experiment [8].

Regarding ATATGTAGGTTAGCTCGGGTCATTCAGACTAGGC, the PBM binding z-score stood at 2.89 in experiment [1]; 2.48 in experiment [2]; 2.04 in experiment [3]; 0.986 in experiment [4]; 3.02 in experiment [5]; 4.98 in experiment [6]. The values for the PBM binding z-score in experiment [7] and in experiment [8] were 2.7 and 2.6, respectively.

Turning to CAAACTAGGTCACAGCGGTCAAAGTCCGTGCGTA, the PBM binding z-score in experiment [1] amounted to 4.53; in experiment [2], 5.19; in experiment [3], 5.77; in experiment [4], 1.84; in experiment [5], 3.87; in experiment [6] it was 3.66. Also, the PBM binding z-score in experiment [7] was 1.74; in experiment [8] it was 2.57.

As to TCAGACAGGTGCAGGTAACTCAGGTACGCAGTCG, the PBM binding z-score in experiment [1] was -0.182; in experiment [2], -0.0126; in experiment [3] it was -0.0497; in experiment [4], 0.956; in experiment [5] it was 0.745; in experiment [6] it was 0.824. Further, the figures for the PBM binding z-score in experiment [7] and in experiment [8] were 0.0725 and 0.478, respectively.

Consider GCTTTTAGTTGAAAGGGCAACCGAATGATTCTCG, for which the PBM binding z-score in experiment [1] worked out at 1.78; in experiment [2], 1.2; in experiment [3], 1.29; in experiment [4], 0.971; in experiment [5], 1.06; in experiment [6], 0.54. For the same sequence, the figures for the PBM binding z-score in experiment [7] and in experiment [8] were -0.708 and -0.32, respectively.

On to GCTTGGAGATCAAGGTTAAGAAAGACTAAGCTAA, for which the PBM binding z-score in experiment [1] was 0.301; in experiment [2] it was 0.332; in experiment [3], 0.139; in experiment [4], -0.28; in experiment [5], 1; in experiment [6], 1.16. For the same sequence, the PBM binding z-score in experiment [7] was -0.468; in experiment [8], 0.0219.

Take TCATATAGGTAAATGCTAGGTGACAGTCCGATCT: the PBM binding z-score was 0.444 in experiment [1]; 0.642 in experiment [2]; 0.401 in experiment [3]; 1.28 in experiment [4]; 0.653 in experiment [5]; 1.4 in experiment [6]. In addition, the PBM binding z-score in experiment [7] turned out to be 0.389; in experiment [8], 0.525.

With ATATGTAGGTTAGCTGGGGTCATCCAGACTAGGC, the PBM binding z-score in experiment [1] worked out at 4.24; in experiment [2], 4.41; in experiment [3], 3.52; in experiment [4] it was 1.31; in experiment [5] it was 5.97; in experiment [6], 5.2. For the same sequence, the PBM binding z-score in experiment [7] was 3.24; in experiment [8] it was 4.34.
